In PubChem BioAssay (NCI) one finds growth data, which are given here for eight molecules.

The panel holds about 83,000 compounds, 20% with a hit somewhere; the sample as a whole holds those more often.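 Interpretation: 100, growth as untreated; towards 0, rising growth inhibition; 0, no net growth; 0 to -100, cell death. Compounds scoring below 10 were considered active.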 Unmarked numbers belong to inactive results. Active and inactive are the calls of the source.

What all share (assay): NCI-60 one-dose screen, 48 h (100 = growth as untreated, 0 = no growth, -100 = all killed)
Common to all, as to conditions: 10 µM

Assay [1] deals with 786-0 renal.
Assay [2] deals with MALME-3M melanoma.
Assay [3] relates to MDA-MB-231 breast.
Assay [4] has as its system SF-268 CNS.
Assay [5] concerns SF-295 CNS.
The test system of assay [6] is UACC-257 melanoma.
In assay [7] the test system is UACC-62 melanoma.
The test system of assay [8] is SK-MEL-2 melanoma.
The subject of assay [9] is EKVX NSCLC.
In assay [10] the test system is SN12C renal.
The subject of assay [11] is UO-31 renal.
The test system of assay [12] is TK-10 renal.
For assay [13], the system named is CAKI-1 renal.
The test system of assay [14] is A498 renal.
Assay [15] concerns OVCAR-8 ovarian.
The test system of assay [16] is OVCAR-5 ovarian.
Assay [17] has as its system IGROV1 ovarian.
Assay [18] deals with OVCAR-3 ovarian.
Assay [19] deals with HS 578T breast.
Assay [20] relates to NCI/ADR-RES ovarian.

As for `CCn1c(SCC(=O)Nc2ccc(-c3nc4ccccc4[nH]3)cc2)nc2ccccc2c1=O`, the growth in [1] was -89.1% (active); in assay [2], -83.6% (active); in [3], -71.1% (active); in assay [4] it was -29.4% (active); in [5] it was -66.8% (active); in assay [6] it was -84.6% (active). For the same molecule, the growth was -81.7% (active) in assay [7]; -79.4% (active) in assay [8]; -42.5% (active) in [9]; -77.7% (active) in assay [10]; -95.4% (active) in assay [11]; -95.4% (active) in assay [12]. The growth in assay [13] is -99.2% (active); in assay [14], -75% (active); in assay [15] it was -85.5% (active); in assay [16], -44.4% (active); in assay [17] it was -52.5% (active); in assay [18], -66.1% (active). Further, the growth in assay [19] is -37.8% (active); in assay [20], -42.6% (active).

With `CC1(C)CC(=O)C2=C(C1)N(Cc1ccc(C(=O)O)cc1)C1=C(C(=O)CC(C)(C)C1)C2c1ccc(Cl)cc1`, the growth was 95.5% in [1]; 105% in assay [2]; 106% in assay [3]; 106% in assay [4]; 99.4% in assay [5]; 101% in assay [6]. The growth in assay [7] was 89.9%; in assay [8] it was 97.6%; in assay [9] it was 97.5%; in [10] it was 103%; in assay [11], 81.6%; in assay [12], 92.2%. Also, the growth was 90.5% in [13]; 95.8% in assay [14]; 105% in assay [15]; 106% in assay [16]; 107% in assay [17]; 112% in assay [18]. The growth in assay [19] is 105%; in assay [20] it was 95.3%.

With `O=C(Nc1ccc(OCC(=O)c2ccc(Cl)cc2)cc1)Nc1ccc(Cl)c(C(F)(F)F)c1`, the growth in assay [1] is 26%; in [2] it was 27.4%; in [3] it was 48.1%; in [4], 46.5%; in [5], 27.5%; in assay [6], 19.8%. In addition, the growth in assay [7] was 18.1%; in assay [8], -35.4% (active); in assay [9], 16.9%; in [10], 58%; in assay [11] it was 13.9%; in [12], 71.9%. Also, the growth in assay [13] was 41.1%; in assay [14] it was 0.685% (active); in [15], 30.1%; in assay [16], 61.2%; in assay [17] it was 39.9%; in assay [18] it was 34%. Besides, the growth in [19] is 18%; in assay [20], 57.6%.

For `COc1cccc(O)c1/C=C1\SCc2cc3c(OC)cccc3[o+]c21`, the growth in assay [1] is 105%; in [2], 107%; in assay [3], 102%; in assay [4], 103%; in assay [5], 99%; in [6] it was 103%. Also, the growth in assay [7] was 98.7%; in [8], 110%; in assay [9], 105%; in assay [10], 101%; in assay [11], 65.5%; in [12], 111%. Besides, the growth in [13] is 96.8%; in [14] it was 141%; in [15], 107%; in [16], 105%; in assay [17], 104%; in assay [18] it was 108%. Moreover, the growth in [19] is 111%; in assay [20], 108%.

For the molecule `Cc1ccc(-c2nc(C#N)c(S(=O)(=O)N3CCN(S(C)(=O)=O)CC3)o2)cc1`, the growth was -76.2% (active) in [1]; -76.8% (active) in assay [2]; 77.6% in [3]; 88.5% in assay [4]; 155% in assay [5]; 57.7% in [6]. For the same molecule, the growth was 53.4% in [7]; 75.5% in [8]; 101% in assay [9]; 78.1% in [10]; 26.7% in assay [11]; 97% in assay [12]. The growth in assay [13] is 72%; in [14], 132%; in assay [15], 25.5%; in assay [16] it was 76.9%; in assay [17] it was 54.9%; in assay [18] it was -22% (active). Moreover, the growth was 100% in assay [19] and 57.6% in assay [20].

With `O=C(c1ccccc1)c1ccc2nc(-c3ccccc3Br)[nH]c2c1`, the growth is -89.9% (active) in assay [1]; -68.4% (active) in [2]; -8.52% (active) in assay [3]; -2.6% (active) in assay [4]; 11.2% in assay [5]; -59.1% (active) in assay [6]. For the same molecule, the growth in [7] was -47.5% (active); in assay [8] it was -93.9% (active); in assay [9], -76.8% (active); in assay [10], -42.8% (active); in [11] it was -99.1% (active); in assay [12], -77.7% (active). In addition, the growth in assay [13] is -92.8% (active); in assay [14] it was 9.77% (active); in assay [15] it was 12.6%; in assay [16], -65.8% (active); in [17], -58.9% (active); in assay [18], -80.3% (active). Besides, the growth in assay [19] is 29%; in assay [20] it was 0.18% (active).

For the molecule `O=C(CC(=O)Nc1ccc(Oc2ncnc3scc(Nc4n[nH]c(=S)s4)c23)cc1)Nc1ccc(Br)cc1`, the growth in assay [1] is 109%; in [2], 105%; in assay [3], 101%; in [4], 98.7%; in assay [5], 112%; in assay [6] it was 104%. The growth was 82.2% in assay [7]; 98.8% in assay [8]; 101% in assay [9]; 106% in assay [10]; 85.1% in [11]; 146% in assay [12]. For the same molecule, the growth was 88.8% in assay [13]; 121% in assay [14]; 102% in [15]; 106% in [16]; 106% in [17]; 105% in [18]. The growth in assay [19] was 96.7%; in assay [20], 103%.

On to `Cc1ccc2c(c1)C(=O)/C(=C/c1c[nH]c3ccccc13)S2`, for which the growth in assay [1] is 63.9%; in assay [2], 91.9%; in assay [3], 59.7%; in [4], 44.9%; in assay [5], 73.2%; in assay [6], 72.4%. Further, the growth is 54.4% in assay [7]; 99.7% in assay [8]; 50.8% in assay [9]; 51.2% in [10]; 40.4% in assay [11]; 105% in [12]. The growth was 37.1% in assay [13]; 127% in [14]; 55.3% in [15]; 87% in [16]; 59.8% in assay [17]; 42.7% in [18]. Also, the growth was 55.6% in assay [19] and 71.6% in [20].
